# Sampled rows, rich in hits. Any-hit rate of the full collection: about 0.9%.
# SARS 3CLpro inh – SARS-CoV 3CLpro protease inhibitors, primary screen, biochemical, quenched FRET; inhibition, % at 6 µM; Replicase polyprotein 1ab (Severe acute respiratory syndrome coronavirus), P0C6X7; actives 0.14% (n = 290,000); recombinant SARS-CoV 3CLpro, quenched FRET peptide cleavage; in the data active = inhibition above about 12%
# Y pestis TopoI – Yersinia pestis topoisomerase I inhibitors, primary screen, biochemical, cleavage product accumulation, plate reader, single point. DNA topoisomerase I (Yersinia pestis CO92). Y. pestis Topo-I cleavage product accumulation. activity, % at 10 µM. actives 0.064% (n = 360,000). AID 504884, 2011; in the data active = activity above about 50%, passing the limit was not always enough
# SSB-PriA inh – inhibitors of Klebsiella pneumoniae PriA binding to SSB C-terminal tail, primary screen, biochemical, AlphaScreen; inhibition, % at 33 µM; actives 0.6% (n = 430,000); AlphaScreen SSBct-PriA binding, biotinylated peptide; PriA–SSB C-terminal tail interaction (Klebsiella pneumoniae); in the data active = inhibition mostly above about 37%, no sharp cut-off; inactive = mostly below about 20%;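 note: plate controls were negative control peptide for no effect and reference peptide for full effect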
# MazF activator – activators of E. coli MazEF toxin-antitoxin RNase, primary screen, biochemical, fluorescence, uHTS; FAM/BHQ RNA-DNA oligo cleavage fluorescence, 5 h; activation, % at 20 µM; actives 0.32% (n = 350,000); in the data active = activation above about 50%
# Target sequence (P0AE70 whole entry, looked up): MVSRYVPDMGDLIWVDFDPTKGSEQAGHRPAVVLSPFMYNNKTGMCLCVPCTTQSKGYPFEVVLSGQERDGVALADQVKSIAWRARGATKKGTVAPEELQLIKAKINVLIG
# The depositor's hits bear a star; i = inactive; nt = not tested or not shown; + = active, no number.
SMILES,SARS 3CLpro inh,Y pestis TopoI,SSB-PriA inh,MazF activator
c1ccc(Nc2ccccc2Nc2ccccn2)nc1,-192,3,10,1
Cc1ccccc1OCCNc1cc(N2CCCCC2)ccc1[N+](=O)[O-],6,13,-11,-11
COc1cc2cc(/C=C/C(=O)c3ccco3)c(Cl)nc2cc1OC,5,-3,0,267*
O=C(/C=C\c1cn(-c2ccccc2)nc1-c1ccc(Br)cc1)N1CCCCC1,nt,nt,0,nt
Cc1cccc(C(=O)Nc2cccc(-c3cnc4ccccc4n3)c2)c1,-2,-9,-20,53*
N#CC1=C2N=C(N)c3ccccc3N2C2=C(C(=O)CCC2)C1c1ccc(F)cc1 (configuration not stated),3,0,3,1
O=c1[nH]c(O)c(C=NN2CCOCC2)c(=O)[nH]1,nt,nt,12,nt
CCN(CC)CCN(C(=O)c1ccc(S(=O)(=O)N2CCCCCC2)cc1)c1nc2ccc(OC)cc2s1,nt,nt,21,nt
O=C(CCC(F)(F)F)N1CC(S(=O)(=O)c2ccc(Cl)cc2)C1,nt,nt,-20,nt
COc1ccc(C2c3ccc(O)cc3Oc3ncn(CCN4CCOCC4)c(=N)c32)cc1 (configuration not stated),1,-1,-3,-49
Cc1ccc(C(=O)Nc2nnc(-c3ccco3)o2)cc1,2,-5,1,-6
COc1cc(CSCc2csc(NC(=O)Cc3ccc(-c4ccccc4)cc3)n2)cc(OC)c1,nt,nt,-13,nt
COc1ccc(/C=N/NC2=NS(=O)(=O)c3ccccc32)cc1,5,-2,nt,4
COCCN(Cc1ccsc1)C(=O)c1ccc(F)cc1,nt,nt,-10,nt
N#C/C(=C\c1cn(Cc2ccc(C#N)cc2)c2ccccc12)C(=O)NCc1cccs1,6,10,2,55*
COc1ccc(N(C(C)C(=O)N2CCC(Cc3ccccc3)CC2)S(C)(=O)=O)cc1 (configuration not stated),-3,17,55*,-1
Cc1cc2oc(=O)cc(CN(C)Cc3ccccc3)c2cc1C(C)C,-1,64*,-7,-9
CCCN1CCCc2cc(CCNS(=O)(=O)CC(C)C)ccc21,nt,nt,74*,nt
O=C1c2ccccc2C2=Nc3ccccc3SC(c3ccc(Cl)cc3)C12 (configuration not stated),-1,-12,53*,14
Oc1ccc(N=Nc2n[nH]c(-c3ccccc3)n2)cc1,-2,-2,12,1
OCCCn1c(-c2ccccc2)csc1=Nc1ccccc1,-1,10,42*,0
O=C(O)c1cc(-n2ccnc2)ccn1,nt,nt,72*,nt
COc1ccccc1C(=O)NCCC(=O)N1CCCCC1,1,2,-10,-4
Oc1cccc(C=NNC(=S)NCCN2CCOCC2)c1O,nt,nt,58*,nt
O=C(COc1ccc(F)cc1F)NCCn1nc(-c2ccncc2)ccc1=O,nt,nt,-6,nt
SMILES,SARS 3CLpro inh,Y pestis TopoI,SSB-PriA inh,MazF activator
O=C(Oc1c(CN2CCOCC2)cc(Cl)c2cccnc12)c1ccccc1,5,-4,3,9
Cn1cc(-c2cccs2)nc1CCNC(=O)COc1cccc2c1OC(C)(C)C2,nt,nt,-6,nt
Cn1c(=O)c2c(NCc3ccco3)ccnc2n(C)c1=O,nt,nt,5,nt
COc1ccc(C)cc1NC(=O)CS(=O)c1ncc(-c2ccccc2)n1C (configuration not stated),nt,nt,79*,nt
O=[N+]([O-])c1ccc(C(Nc2nccs2)c2ccc3cccnc3c2O)cc1 (configuration not stated),nt,nt,77,nt
O=S1(=O)N=C(NN=Cc2ccccn2)c2ccccc21,nt,nt,82*,nt
CC(C)CS(=O)(=O)C1CN(C(=O)c2ccc(Cn3ccnc3)cc2)C1,nt,nt,0,nt
O=C(NCC(c1ccsc1)N1CCCC1)c1cccc(Cl)c1 (configuration not stated),nt,nt,2,nt
CSc1ccccc1C(=O)Nc1nc(-c2ccc(F)cc2)cs1,nt,nt,11,nt
O=C(Nc1cccc(-c2nc3ccccc3[nH]2)c1)c1cccc(NC(=O)c2ccco2)c1,-3,5,4,66*
Oc1ccc(Cn2ccnc2)c2cccnc12,2,5,99*,-16
CCCN1CCCc2cc(CCNC(=O)CC)ccc21,nt,nt,52,nt
CCC1C2CC3C4N(C)c5ccccc5C45CC(C2C5O)N3C1O (configuration not stated),nt,3,nt,nt
COc1cn(CC(=O)Nc2ccc([N+](=O)[O-])cc2)c(CSc2ccc(Cl)cc2)cc1=O,nt,nt,2,nt
COc1ccc(C(=O)N2CCN(c3nccn3-c3ccc(C)cc3)CC2)c(OC)c1,nt,nt,38*,nt
CNc1sc(C(=O)c2ccc(F)cc2)c(N)c1-c1nc2ccccc2s1,-3,1,16,14
O=C(O)c1ccnc(Br)c1,nt,nt,-6,nt
Cn1cc(C(=O)NCC(C)(O)c2ccco2)nn1 (configuration not stated),nt,nt,-1,nt
Cc1oc(-c2ccc(Cl)cc2[N+](=O)[O-])cc1C(=O)Nc1cccc(F)c1,nt,nt,35*,nt
Cc1ccc(-c2c(C(=O)N/N=C/c3ccc4c(c3)OCO4)nnn2-c2nonc2N)cc1,0,58*,nt,-27
Nc1cc(=O)[nH]n1S(=O)(=O)c1cccc(Cl)c1,nt,nt,-9,nt
O=C(NCCn1ccc(-c2ccncc2)n1)C1(c2ccccc2)CCOCC1,nt,nt,-10,nt
Brc1cc2cccnc2c2ncccc12,nt,nt,151*,nt
Cc1cc(C)c2sc(N(CCCN(C)C)C(=O)c3ccc(S(=O)(=O)N(C)Cc4ccccc4)cc3)nc2c1,nt,-6,49*,-12
CCOCCn1c(=NC(=O)C(C)C)sc2cc(NC(C)=O)ccc21,nt,nt,37*,nt
SMILES,SARS 3CLpro inh,Y pestis TopoI,SSB-PriA inh,MazF activator
CC1Oc2ccccc2N(CC(=O)Nc2ccc(F)cc2)C1=O (configuration not stated),1,1,-6,-24
CCN(CC)C(=O)CC(c1ccc(N(C)C)cc1)c1c(OC)cc(OC)c2c(-c3ccccc3)cc(=O)oc12 (configuration not stated),nt,9,48*,0
COc1cc2c(C#N)c(N3CCN(C)CC3)nc(N)c2c(N)n1,0,4,nt,nt
NS(=O)(=O)c1ccc(NN=C/C=C/c2ccccc2[N+](=O)[O-])cc1,nt,nt,48*,nt
N#C/C(=C/c1ccc(-c2ccc([N+](=O)[O-])cc2)o1)C(=O)Nc1nc(-c2cccs2)cs1,nt,-6,-4,-2
C=CCN1C(=O)C(C)(C)COc2ccc(NS(=O)(=O)c3cc(C)c(C)cc3OC)cc21,nt,nt,-3,nt
COc1ccccc1/C=C/CN1CCC(n2nccc2NC(=O)CCc2ccccc2)CC1,-3,19,102*,-9
Cc1ccc(Cl)cc1NC(=O)[C@@H]1CSc2ncc(C)c(=O)n2C1,nt,nt,-22,nt
CN(CCO)c1ncnc2nc[nH]c12,2,0,104*,-5
Cc1cc(C)cc(NC(=O)c2cc3c(=O)n4ccccc4nc3s2)c1,-5,8,-6,70*
Cn1c(O)c(N=Nc2ccc(F)cc2)c2ccccc21,1,6,0,337*
C#CCN(C[C@@H](CC(C)C)NC(=O)OC(C)(C)C)S(=O)(=O)c1ccc(Br)cc1F,nt,53*,-14,-3
Cc1ccccc1NCc1ccc(O)c2ncccc12,0,-1,97*,1
COc1ccc(CNC(=O)CN(Cc2ccccc2)S(=O)(=O)c2ccc(Cl)cc2)cc1,0,-4,-15,-6
O=C(N1CCC(Oc2ncccc2Br)CC1)C1(c2ccccc2)CCOCC1,nt,nt,-27,nt
COc1ccc(OC)c(Nc2nc(CC(=O)NCCc3c[nH]c4ccccc34)cs2)c1,nt,nt,16*,nt

# Screening data deposited in PubChem by several laboratories.
